Where “and” joins values, the source holds several entries; their conditions need not be identical. Identical values can stand only once. Counter-ions that a name gives are not always drawn.
Columns and labels:
Experiment in all cases: cell viability relative to vehicle control; higher = less cytotoxic
Details in all cases: 10 µM
K562 = tested on: K562
Summary of the method: (§1)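 Each screen used CRISPR-edited mutant and wild-type clones from four leukaemia lines. Compounds were acoustically dispensed at a single 10 µM dose, and CellTiter-Glo luminescence was read after 48 h with the supernatant first removed. Viability was analysed in Genedata Screener and given as percent of the on-plate vehicle control.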

MARIMO = tested on: MARIMO
Summary of the method: as §1

MOLM14 = tested on: MOLM14
Summary of the method: as §1

OCI-AML2 = tested on: OCI-AML2
Summary of the method: as §1

| SMILES | cell viability (K562; SRSF2 genotype: SRSF2 P95H/wt) | cell viability (K562; SRSF2 genotype: SRSF2 wt/wt) [%] | cell viability (MARIMO; SRSF2 genotype: SRSF2 P95H/wt) [%] | cell viability (MARIMO; SRSF2 genotype: SRSF2 wt/wt) [%] | cell viability (MOLM14; SRSF2 genotype: SRSF2 P95H/wt) [%] | cell viability (MOLM14; SRSF2 genotype: SRSF2 wt/wt) [%] | cell viability (OCI-AML2; SRSF2 genotype: P95H/wt) [%] | cell viability (OCI-AML2; SRSF2 genotype: wt/wt) [%] |
| --- | --- | --- | --- | --- | --- | --- | --- | --- |
| CN1CCN(c2ccc(C(=O)Nc3n[nH]c4ccc(Cc5cc(F)cc(F)c5)cc34)c(NC3CCOCC3)c2)CC1 [Entrectinib (RXDX-101)] | 0.53% and 0.51% | 0.41 | 0.56 | 2.11 | 0.29 | 0.28 | 0.22 | 0.35 |
| CC[C@H]1OC(=O)C[C@@H](O)[C@H](C)[C@@H](O[C@@H]2O[C@H](C)[C@@H](O[C@H]3C[C@@](C)(O)[C@@H](O)[C@H](C)O3)[C@H](N(C)C)[C@H]2O)[C@@H](CC=O)C[C@@H](C)C(=O)/C=C/C(C)=C/[C@@H]1CO[C@@H]1O[C@H](C)[C@@H](O)[C@@H](OC)[C@H]1OC [Tylosin] | 99.6% and 98.3% | 102 | 106 | 109 | 101 | 105 | 105 | 112 |
| O=C(O)[C@H]1O[C@@H](Oc2cc3oc(-c4ccc(O)cc4)cc(=O)c3c(O)c2O)[C@H](O)[C@@H](O)[C@@H]1O [Scutellarin] | 103% and 99.4% | 96 | 100 | 104 | 102 | 105 | 101 | 109 |
| CCCCc1oc2ccc(NS(C)(=O)=O)cc2c1C(=O)c1ccc(OCCCN(CCCC)CCCC)cc1 [Dronedarone HCl (Multaq)] | 0.8% and 0.71% | 0.61 | 0.56 | 0.71 | 0.53 | 0.6 | 0.5 | 0.55 |
| C[C@]12C=CC(=O)N[C@@H]1CC[C@@H]1[C@@H]2CC[C@]2(C)[C@@H](C(=O)Nc3cc(C(F)(F)F)ccc3C(F)(F)F)CC[C@@H]12 [Dutasteride] | 94.4% and 96.6% | 95 | 102 | 94.1 | 96 | 98.3 | 101 | 94.7 |
| O=C(NCc1ccc(Oc2ccccc2)cc1)c1nc(-c2cc(Br)c(O)c(Br)c2)no1 | 77.6% and 72% | 66.7 | 80.5 | 91.8 | 59.8 | 84.5 | 88.4 | 81.9 |
| CN(CCOc1ccc(NS(C)(=O)=O)cc1)CCc1ccc(NS(C)(=O)=O)cc1 [Dofetilide (Tikosyn)] | 97.8% and 97% | 101 | 97 | 104 | 95.8 | 101 | 99 | 107 |
| CNC1CCC(N(Cc2cccc(-c3ccncc3)c2)C(=O)c2sc3ccccc3c2Cl)CC1 (configuration not stated) [Smoothened Agonist (SAG) HCl] | 18.8% and 30.6% | 29.8 | 53.8 | 51.4 | 36.6 | 48.6 | 3.18 | 26.1 |
| CC1=C(C(=O)OCCN(Cc2ccccc2)c2ccccc2)C(c2cccc([N+](=O)[O-])c2)C(P2(=O)OCC(C)(C)CO2)=C(C)N1 (configuration not stated) [Efonidipine] | 78.8% and 87.3% | 83.7 | 95.5 | 98.4 | 82.2 | 95.7 | 104 | 82.3 |
| CC(=O)Nc1nc(C)c(-c2ccc(Cl)c(S(=O)(=O)NCCO)c2)s1 | 74.9% and 77.5% | 81.1 | 38.1 | 38.7 | 32.8 | 37.1 | 12.2 | 24.4 |
| CCN1CCN(C(=O)N[C@@H](C(=O)N[C@@H]2C(=O)N3C(C(=O)O)=C(CSc4nnnn4C)CS[C@H]23)c2ccc(O)cc2)C(=O)C1=O [Cefoperazone (Cefobid)] | 100% and 97.5% | 91.7 | 104 | 101 | 98.1 | 97.3 | 100 | 104 |
| NCCOc1cc(C(=O)Nc2cc(OCCN)c3ccccc3n2)nc(C(=O)Nc2cc(OCCN)c3ccccc3n2)c1 [Pyridostatin Trifluoroacetate Salt] | 87.7% and 94.2% | 72.6 | 83.8 | 84.5 | 57.4 | 33.6 | 6.12 | 17.8 |
| CC(C(=O)O)c1ccc(C(=O)c2cccs2)cc1 (configuration not stated) [Suprofen (Profenal)] | 107% and 103% | 93.2 | 94.7 | 110 | 98.9 | 99.9 | 88.8 | 94.2 |
| COc1ccc2c(c1O)-c1c(O)c(OC)cc3c1[C@H](C2)[N+](C)(C)CC3 [Magnoflorinechloride] | 99.2% and 99.7% | 98.2 | 99.4 | 103 | 103 | 102 | 93.8 | 98.7 |
| Cc1cc(Cl)ccc1OCCCC(=O)NO [Droxinostat] | 83.6% and 88.4% | 85.2 | 76.4 | 89.8 | 84.8 | 87.1 | 79.3 | 80.7 |
| CCOC(=O)N1CCN(c2ccc(OC[C@H]3CO[C@](Cn4ccnc4)(c4ccc(Cl)cc4Cl)O3)cc2)CC1 [Elubiol] | 43.3% and 36.5% | 41.8 | 29.3 | 28.8 | 39 | 21.1 | 10.3 | 15.9 |
| CC12CCC(O)CC1=CCC1C2CCC2(C)C(C(O)CC(O)(C(F)(F)F)C(F)(F)F)CCC12 (configuration not stated) | 86.1% and 93.4% | 98.3 | 97 | 90.3 | 76.7 | 91.8 | 71.3 | 76.3 |
| Cc1cc(O)c(-c2ccc([C@@H](C)CN(C)C)cc2)c2c1[nH]c(=O)c1sccc12 | 9.34% and 22.8% | 14.7 | 1.85 | 1.17 | 0.25 | 0.22 | 0.39 | 7.84 |
| Clc1ccc(COC(Cn2ccnc2)c2ccc(Cl)cc2Cl)c(Cl)c1 (configuration not stated) [Miconazole nitrate] | 68.8% and 61.8% | 67.2 | 70 | 76.1 | 57.4 | 64.3 | 66.2 | 63.4 |
| Cc1[nH]c(=O)c(C#N)cc1-c1ccncc1 [Milrinone (Primacor)] | 102% and 97.3% | 94.1 | 96.1 | 93.1 | 98.8 | 99.1 | 101 | 96 |

| SMILES | cell viability (K562; SRSF2 genotype: SRSF2 P95H/wt) | cell viability (K562; SRSF2 genotype: SRSF2 wt/wt) [%] | cell viability (MARIMO; SRSF2 genotype: SRSF2 P95H/wt) [%] | cell viability (MARIMO; SRSF2 genotype: SRSF2 wt/wt) [%] | cell viability (MOLM14; SRSF2 genotype: SRSF2 P95H/wt) [%] | cell viability (MOLM14; SRSF2 genotype: SRSF2 wt/wt) [%] | cell viability (OCI-AML2; SRSF2 genotype: P95H/wt) [%] | cell viability (OCI-AML2; SRSF2 genotype: wt/wt) [%] |
| --- | --- | --- | --- | --- | --- | --- | --- | --- |
| CC1(C)S[C@@H]2[C@H](NC(=O)[C@H](N)c3ccc(O)cc3)C(=O)N2[C@H]1C(=O)O [Amoxicillin sodium (Amox)] | 99.4% and 102% | 105 | 105 | 109 | 96 | 103 | 105 | 93.4 |
| CN(C)N(C)C(=O)[C@@]1(Cc2ccccc2)CCCN(C(=O)[C@@H](Cc2c[nH]c3ccccc23)NC(=O)C(C)(C)N)C1 [Anamorelin] | 82.4% and 78.3% | 80.7 | 70.5 | 74.3 | 76.5 | 78.8 | 69.2 | 68.2 |
| COc1cc(O)c2c(c1)C(=O)c1cc(C)cc(O)c1C2=O [Rheochrysidin (Physcione)] | 96.9% and 101% | 95.5 | 98.4 | 111 | 102 | 103 | 92.5 | 102 |
| O=C(NCCN1CCOCC1)c1ccc(Cl)cc1 | 97.6% and 103% | 106 | 101 | 98.8 | 97.6 | 105 | 105 | 93.8 |
| CCOC(=O)c1ccc(N2NC(=O)C(=Cc3ccc([N+](=O)[O-])o3)C2=O)cc1 | 95.6% and 99.7% | 96 | 95.8 | 90.9 | 90.8 | 94.9 | 102 | 107 |
| C=C1CC[C@H](O)C/C1=C/C=C1\CCC[C@]2(C)[C@@H]([C@H](C)/C=C/[C@H](C)C(C)C)CC[C@@H]12 [Vitamin D2 (Ergocalciferol)] | 103% and 100% | 102 | 101 | 104 | 93.4 | 102 | 100 | 98.3 |
| C[n+]1c2n(c(=O)c3ccccc31)CCc1c-2[nH]c2ccccc12 [Dehydroevodiamine] | 93.1% and 93.3% | 91.5 | 88.7 | 88.2 | 94.8 | 98.2 | 97.2 | 87.5 |
| CC(C)Nc1cc(-c2c[nH]c(C(=O)N[C@H](CO)c3cccc(Cl)c3)c2)c(Cl)cn1 | 73.3% and 90.4% | 81.5 | 37.9 | 40 | 48.8 | 34.9 | 41.8 | 37.6 |
| CC1=CC(=O)c2ccccc2C1=O [Menadione] | 95.2% and 95.7% | 108 | 98.9 | 93.1 | 91.1 | 102 | 14.8 | 12.8 |
| Cc1cc(N2CCN([C@@H]3CN[C@H](C(=O)N4CCSC4)C3)CC2)n(-c2ccccc2)n1 [Teneligliptin hydrobromide] | 90.4% and 78% | 83.5 | 86.8 | 95.5 | 84.8 | 89 | 94.2 | 91.8 |
| Cc1c(Cc2ccc3ccccc3n2)c2cc(F)ccc2n1CC(=O)O | 102% and 99.7% | 98.8 | 97.5 | 108 | 98.5 | 103 | 90.4 | 107 |
| COC(=O)[C@@]1(C)CC[C@]2(C(=O)O)CC[C@]3(C)C(=CC[C@@H]4[C@@]5(C)C[C@H](O)[C@H](O[C@@H]6OC[C@@H](O[C@@H]7O[C@H](CO)[C@@H](O)[C@H](O)[C@H]7O)[C@H](O)[C@H]6O)[C@@](C)(CO)[C@@H]5CC[C@]43C)[C@@H]2C1 [Esculentoside A] | 110% and 105% | 105 | 104 | 108 | 108 | 107 | 96.8 | 105 |
| CC[C@H](C)n1cc(C)c2c(C(=O)NCc3c(C)cc(C)[nH]c3=O)cc(-c3ccc(N4CCNCC4)nc3)cc21 | 78.3% and 82.1% | 78.2 | 80.9 | 94.6 | 81.6 | 81.7 | 68 | 75.4 |
| CC(C)(O)CNc1ncc(-c2ccnc(Nc3ccnc(Cl)c3)n2)c(CC2CC2)n1 | 41.9% and 40.5% | 36.9 | 39.5 | 41.2 | 8.93 | 9.79 | 5.49 | 12.8 |
| CCOc1cc(C(C)(C)C)ccc1C1=N[C@@](C)(c2ccc(Cl)cc2)[C@@](C)(c2ccc(Cl)cc2)N1C(=O)N1CCN(CCCS(C)(=O)=O)CC1 | 80.8% and 82.7% | 79.8 | 91.2 | 107 | 0.32 | 0.35 | 0.58 | 13.8 |
| COc1cc([C@@H]2c3cc4c(cc3[C@@H](O[C@@H]3O[C@@H]5CO[C@@H](c6cccs6)O[C@H]5[C@H](O)[C@H]3O)[C@H]3COC(=O)[C@H]23)OCO4)cc(OC)c1O [Teniposide (Vumon)] | 8.79% and 17.8% | 6.27 | 3.97 | 2.15 | 0.52 | 0.37 | 0.66 | 0.72 |
| Cc1nn(C)c2c1C(c1ccc(C(F)(F)F)cc1)C(C#N)=C(N)O2 (configuration not stated) | 101% and 106% | 111 | 99.5 | 95 | 103 | 102 | 112 | 121 |
| COc1c(N2CCNC(C)C2)c(F)cc2c(=O)c(C(=O)O)cn(C3CC3)c12 (configuration not stated) [Gatifloxacin] | 97.2% and 103% | 108 | 112 | 108 | 102 | 101 | 104 | 100 |
| CCCCNc1ncc(C(=O)NCc2ccc(-n3ccnc3)cc2)c(NC2CCC(O)CC2)n1 (configuration not stated) | 84.4% | 72.8 | 73 | 83.9 | 25.6 | 20.8 | 48.4 | 52.1 |

From the supplement of paper PMC10981050
